Experimental data taken from the supplement of paper PMC10338343.
± gives the standard deviation.

Tests used:
[1] = tested on: MILI (PIWIL2) piRISC loaded with L1MC piRNA (26 nt); assay: pre-steady-state target cleavage rate (min^-1); guide: L1MC piRNA 5'p-UAACUAAAUACUAUGCAAGCUGUAGG; higher = faster piRNA-guided slicing of the target
Method in brief: (§1)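 Active affinity-purified piRISC (1 nM) loaded with one synthetic guide was mixed with a transcribed, DNA-blocked target RNA library (0.1 nM), with or without 500 nM GTSF1 partner protein, in HEPES–potassium acetate buffer at 33 °C for 0–8 or 0–960 min. Uncleaved targets were sequenced, normalised to depth and to weakly complementary targets, and pooled across three trials, with k3 capped at 0.0001 min^-1. The pre-steady-state cleavage rate was determined with a burst-and-steady-state fit.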

[2] = tested on: EfPiwi piRISC loaded with L1MC piRNA (26 nt); assay: pre-steady-state target cleavage rate (min^-1); auxiliary factor: 500 nM Ephydatia muelleri Gtsf1; guide: L1MC piRNA 5'p-UAACUAAAUACUAUGCAAGCUGUAGG; MIWI and MILI are mouse PIWI proteins and EfPiwi is from a freshwater sponge; tags in brackets are library labels; higher = faster piRNA-guided slicing of the target
Method in brief: as §1

[3] = auxiliary factor: 500 nM mouse GTSF1
[4] = auxiliary factor: none (no GTSF1)

Row | Sequence | pre-steady-state target cleavage rate [1, 3] | pre-steady-state target cleavage rate [1, 4] | pre-steady-state target cleavage rate [2]
1 | UCCUGGAUCACGAUGCAUAGUAUUUAGUUA | 0.134 ± 0.013 | 0.00516 ± 0.0028 | 0.0115 ± 0.004
2 | UCCUGGAUGAGCUUGCAUAGUAUCUAGUUA | 0.131 ± 0.019 | 0.00451 ± 0.0026 | 0.00844 ± 0.003
3 | UCCUCGUACAGCUUGCAUAGUAUUUAGUAA | 0.24 ± 0.014 | 0.00621 ± 0.0022 | 0.00794 ± 0.0029
4 | UCCUGGAUGAGCUUGCAUCGUAUUUAGUUA | 0.0594 ± 0.0092 | 0.00554 ± 0.0025 | 0.00975 ± 0.0029
5 | UCCUGGAUGCGCUUGCAUAGUAUUUAGUUA | 0.239 ± 0.016 | 0.0108 ± 0.0028 | 0.0286 ± 0.0065
6 | UCCUGGAAGCAGCUUGCAUAGUAUUUAGUUA | 0.259 ± 0.016 | 0.0136 ± 0.0032 | 0.0569 ± 0.013
7 | UCCUGGAACAGCUUGCAUUGUAAUUAGUUA | 0.184 ± 0.023 | 0.00389 ± 0.0028 | 0.00225 ± 0.0022
8 | UCCUCCUUCAGCUUGGAUAGUAUUUAGUUA | 0.242 ± 0.015 | 0.0086 ± 0.0023 | 0.0562 ± 0.013
9 | UCCUGGAUGAGCUUGCAUAGUAUUUGGUUA | 0.203 ± 0.025 | 0.00663 ± 0.0031 | 0.00713 ± 0.002
10 | UCCUCCUACAGCUUCGCAUAGUAUUUAGUUA | 0.282 ± 0.015 | 0.00644 ± 0.0025 | 0.121 ± 0.032
11 | UCCUGGAUGUGCUAGCAUAGUAUUUAGUUA | 0.125 ± 0.013 | 0.00747 ± 0.0023 | 0.00573 ± 0.0027
12 | UCCUGGAUCUGCUUGCAUUGUAUUUAGUUA | 0.159 ± 0.015 | 0.00477 ± 0.0023 | 0.00657 ± 0.003
13 | UCCUCCGACAGCUUGCAUAGUAUUUAGUUA | 0.25 ± 0.017 | 0.00881 ± 0.0021 | 0.101 ± 0.026
14 | UCCUGGUACAGCUUGCAUAGUAAUUAGUUA | 0.317 ± 0.034 | 0.00595 ± 0.0029 | 0.00654 ± 0.0025
15 | UCCUCCUCAGCUUGCAUAGUAUUUAGUUA | 0.258 ± 0.015 | 0.00784 ± 0.0019 | 0.0735 ± 0.017
16 | UCCUGGAUCAGCUUACAUAGUAUUUAGUUA | 0.249 ± 0.014 | 0.00805 ± 0.0023 | 0.175 ± 0.039
17 | UCCUGGAUCACGUUGCAUAGUAUUUAGUUA | 0.206 ± 0.019 | 0.00683 ± 0.0026 | 0.0686 ± 0.017
18 | UCCUGCUACAGGUUGGAUAGUAUUUAGUUA | 0.204 ± 0.018 | 0.00926 ± 0.0025 | 0.00793 ± 0.0027
19 | UCCUGCUACAGCUUGCAUUGUAUUUAGUAA | 0.176 ± 0.018 | 0.00356 ± 0.002 | 0.00316 ± 0.0014
20 | UCCUGGAUCAGCUUGCUUAGUAAUUAGUUA | 0.212 ± 0.022 | 0.00689 ± 0.0022 | 0.0988 ± 0.033
21 | UCCUCCUACCGCUUGCAUAGUAUUUAGUUA | 0.305 ± 0.015 | 0.0125 ± 0.003 | 0.0865 ± 0.023
22 | UCCUGGAUCAGCUUGCAUAGUAAUUUAGUUA | 0.162 ± 0.018 | 0.00701 ± 0.0022 | 0.00371 ± 0.0025
23 | UCCUGCUACAGCUUGCAUAGUAUAAAGUUA | 0.198 ± 0.025 | 0.00349 ± 0.0022 | 0.00347 ± 0.0022
24 | UCCUGGAUGUGCUUGCAUAGUAUCUAGUUA | 0.135 ± 0.031 | 0.00366 ± 0.0031 | 0.00344 ± 0.0024
25 | UCCUGCUACAGCAUGCAUAGUAUAUAGUUA | 0.284 ± 0.03 | 0.0054 ± 0.0024 | 0.00599 ± 0.0029
26 | UCCUGGAACAGCUUGCAUAGUGUUUAGUUA | 0.146 ± 0.018 | 0.00335 ± 0.0028 | 0.0084 ± 0.0024

Row | Sequence | pre-steady-state target cleavage rate [1, 3] | pre-steady-state target cleavage rate [1, 4] | pre-steady-state target cleavage rate [2]
27 | UCCUCCUACUGCUUGCAUACUAUUUAGUUA | 0.0694 ± 0.011 | 0.00355 ± 0.0019 | 0.0106 ± 0.0044
28 | UCCUGCUACAGCUUGGAAAGUAUUUAGUUA | 0.138 ± 0.012 | 0.00897 ± 0.0022 | 0.0208 ± 0.0042
29 | UCCUGGUACUGCAUGCAUAGUAUUUAGUUA | 0.222 ± 0.02 | 0.00932 ± 0.0034 | 0.0111 ± 0.0032
30 | UCCUCCUACAGUUGCAUAGUAUUUAGUUA | 0.255 ± 0.014 | 0.00612 ± 0.0019 | 0.0777 ± 0.021
31 | UCCUCCUACAGCAACCAUAGUAUUUAGUUA | 0.21 ± 0.022 | 0.00404 ± 0.002 | 0.00322 ± 0.0025
32 | UCCUGGAACAGCUUGGAUAGUAUUUUGUUA | 0.203 ± 0.034 | 0.00404 ± 0.0026 | 0.00249 ± 0.0021
33 | UCCUGGUACAGAUUGCAUAGUAUUUAGUUA | 0.257 ± 0.028 | 0.0104 ± 0.0044 | 0.0131 ± 0.0038
34 | UCCUGGAUGAGCUUGCAUAGUAUUUAGUGUA | 0.261 ± 0.041 | 0.00591 ± 0.0031 | 0.00866 ± 0.0031
35 | UCCUGGAUCAGCUUGCAUAGUACUUAGUUA | 0.237 ± 0.018 | 0.00683 ± 0.0023 | 0.0145 ± 0.0031
36 | UCCUCCAACAGCUUGCAUAGUAUUAAGUUA | 0.135 ± 0.021 | 0.0033 ± 0.0024 | 0.00502 ± 0.002
37 | UCCUGGAUCAGCUUGCAUAGUUUUUAGUUA | 0.0479 ± 0.0086 | 0.00873 ± 0.0021 | 0.00592 ± 0.0018
38 | UCCUGGAUCAGCUUGCAUUGUAUUUAGUUA | 0.179 ± 0.013 | 0.00955 ± 0.0024 | 0.0179 ± 0.0038
39 | UCCUGGUAGAGCUUGCAUAGUAUAUAGUUA | 0.207 ± 0.027 | 0.00638 ± 0.0021 | 0.0131 ± 0.0051
40 | UCCUGGAUGAGCUAGCAUAGUAUUUAGUUA | 0.2 ± 0.018 | 0.00679 ± 0.0019 | 0.00597 ± 0.002
41 | UCCUCCUAUAGCUUGCAUAGUAUUUAGUUA | 0.244 ± 0.015 | 0.00658 ± 0.0019 | 0.0108 ± 0.0034
42 | UCCUGGAUCAGCAUGCAUAGUAUUAAGUUA | 0.24 ± 0.012 | 0.00634 ± 0.0023 | 0.00392 ± 0.002
43 | UCCUCCUACAGGUUGCAUAGUAUUUAGUAA | 0.233 ± 0.017 | 0.00603 ± 0.0015 | 0.00547 ± 0.0022
44 | UCCUGGAUGAGCUUGCAUAGUAUUUAGUUC [g2:g21:cont:t1C] | 0.166 ± 0.014 | 0.00562 ± 0.0029 | 0.039 ± 0.01
45 | UCCUCCUACAGCUGGCAUAGUAUUUAGUUA | 0.294 ± 0.02 | 0.00732 ± 0.0023 | 0.0728 ± 0.02
46 | UCCUGGAACAGCUAGCAUAGUAAUUAGUUA | 0.155 ± 0.018 | 0.00801 ± 0.0026 | 0.0062 ± 0.0028
47 | UCCUGCUACAGCUUGCAUAGUAAUUAGUUA | 0.271 ± 0.028 | 0.00539 ± 0.0023 | 0.0061 ± 0.0022
48 | UCCUGGAACAGCUUGCAUGUAUUUAGUUA | 0.083 ± 0.014 | 0.00308 ± 0.0027 | 0.00314 ± 0.0027
49 | UCCUGCUACAGCUUGGUUAGUAUUUAGUAA | 0.148 ± 0.021 | 0.00357 ± 0.0022 | 0.00273 ± 0.0024
50 | UCCUGGUUCAGGUUGCAUAGUAUUUAGUUA | 0.21 ± 0.023 | 0.0182 ± 0.005 | 0.0166 ± 0.0047
51 | UCCUCCUACAGCUUGCACAGUAUUUAGUUA | 0.19 ± 0.017 | 0.00767 ± 0.0021 | 0.0475 ± 0.013
